# Reference: ChEMBL document CHEMBL2218924, “A broad activity screen in support of a chemogenomic map for kinase signalling research and drug discovery” (Biochem J, 2013)
# Molecular target: T1, Tyrosine-protein kinase Tec (Homo sapiens) (UniProt P42680)
# T1 sequence (whole entry): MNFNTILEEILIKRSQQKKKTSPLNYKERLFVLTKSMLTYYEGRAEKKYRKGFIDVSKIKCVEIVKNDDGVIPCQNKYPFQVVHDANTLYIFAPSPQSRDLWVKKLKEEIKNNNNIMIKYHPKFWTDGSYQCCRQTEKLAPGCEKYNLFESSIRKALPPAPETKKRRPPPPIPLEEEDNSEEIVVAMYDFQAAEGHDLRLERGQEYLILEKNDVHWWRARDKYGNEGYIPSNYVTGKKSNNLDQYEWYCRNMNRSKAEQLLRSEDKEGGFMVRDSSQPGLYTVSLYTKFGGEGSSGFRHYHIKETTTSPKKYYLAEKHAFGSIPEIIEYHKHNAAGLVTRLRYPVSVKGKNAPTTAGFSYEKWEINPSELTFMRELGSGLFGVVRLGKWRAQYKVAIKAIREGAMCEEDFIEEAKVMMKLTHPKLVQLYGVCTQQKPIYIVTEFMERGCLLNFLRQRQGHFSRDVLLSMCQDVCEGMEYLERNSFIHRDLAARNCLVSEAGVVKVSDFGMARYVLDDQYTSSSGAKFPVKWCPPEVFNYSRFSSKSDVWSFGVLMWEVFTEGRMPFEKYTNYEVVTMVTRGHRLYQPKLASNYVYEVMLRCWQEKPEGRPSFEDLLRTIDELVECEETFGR
# Settings: at 1 µM
row,Compound,residual activity [%]
1,Nc1nc(Nc2ccc(S(N)(=O)=O)cc2)nn1C(=S)Nc1c(F)cccc1F,78
2,NC(=O)c1ccc2[nH]c(-c3ccc(Oc4ccc(Cl)cc4)cc3)nc2c1,106
3,CC(=O)c1ccc(N2CCOCC2)cc1O,104
4,CO[C@H]1[C@@H](OC)C[C@H](C)[C@@H](OC)C2=CC(=O)C=C(NC(=O)/C(C)=C/C=C/[C@H](OC)[C@@H](OC(N)=O)/C(C)=C/[C@@H]1C)C2=O,89
5,N#CC(C#N)=C(N)/C(C#N)=C/c1ccc(O)cc1,90
6,O=C1Nc2cc(Br)ccc2/C1=C1/Nc2ccccc2/C1=N\O,15
7,COc1cc2ncnc(Nc3ccc(NC(=O)c4ccccc4)cc3)c2cc1OC,97
8,COc1cc2ncc(-c3ccccc3)nc2cc1OC,96
9,COc1cc2ncnc(Nc3ccc(Oc4ccccc4)cc3)c2cc1OC,40
10,CN(C)c1ccc(/C=C2\C(=O)Nc3ccccc32)cc1,87
11,O=C1Nc2ccccc2/C1=C1/Nc2ccccc2/C1=N\OCCC(O)CO (stereo not drawn),47
12,Oc1ccc(-c2nc(-c3ccc(F)cc3)c(-c3ccncc3)[nH]2)cc1,87
13,COc1ccc(C(=O)Nc2sc3c(c2C(N)=O)CCCC3)cc1OC,89
14,CCN(CC)C(=O)c1ccc(Nc2nc(OCC3CCCCC3)c3nc[nH]c3n2)cc1,24
15,C[C@@H](N)[C@H]1CC[C@H](C(=O)Nc2ccncc2)CC1,83
16,N#C/C(=C(\N)Sc1ccc(N)cc1)c1ccccc1C(F)(F)F,93
17,c1ccc2c(-c3ccncc3)c[nH]c2c1,103

row,Compound,residual activity [%]
1,O=C(O)c1ccc2c3c1cccc3c(=O)n1c3ccccc3nc21,99
2,Nc1ccc2ncnc(NCCc3ccc(Oc4ccccc4)cc3)c2c1,84
3,O=C(Nc1cccc(Nc2nccc(Nc3cccc(C(F)(F)F)c3)n2)c1)C1CC1,78
4,N#Cc1cnc2cnc(NCc3cccnc3)cc2c1Nc1ccc(F)c(Cl)c1,90
5,Ic1cccc(CSc2nnc(-c3ccncc3)o2)c1,90
6,CN(C)CCCn1cc(C2=C(c3c[nH]c4ccccc34)C(=O)NC2=O)c2ccccc21,113
7,O=C1Nc2ccc(Br)cc2/C1=C\c1cc2c([nH]1)CCCC2,105
8,O=C1NC(=O)/C(=C/c2ccc3c(c2)OC(F)(F)O3)S1,83
9,Oc1c2ccccc2c2c3c(cccc13)N=N2,89
10,CO[C@H]1C[C@@H]2CC[C@@H](C)[C@@](O)(O2)C(=O)C(=O)N2CCCC[C@H]2C(=O)O[C@H]([C@H](C)C[C@@H]2CC[C@@H](O)[C@H](OC)C2)CC(=O)[C@H](C)/C=C(\C)[C@@H](O)[C@@H](OC)C(=O)[C@H](C)C[C@H](C)/C=C/C=C/C=C/1C,96
11,Cc1cc(Nc2nc(-c3ccccc3)nc3ccccc23)n[nH]1,38
12,COc1cc2ncnc(N3CCN(C(=O)Nc4ccc(Oc5ccccc5)cc4)CC3)c2cc1OC,83
13,Cc1nc2cc3nc(-c4cccs4)cnc3cc2n1C,83
14,CCC(=O)Nc1ccc2ncnc(Nc3cccc(Br)c3)c2c1,86
15,CC#CC(=O)Nc1cc2c(Nc3ccc(F)c(Cl)c3)ncnc2cn1,62
16,Cn1cnc2cc3c(Nc4cccc(Br)c4)ncnc3cc21,82
